Assay [1] is described as follows: reducers of endogenous Her2 protein level, primary screen, SKBR3 breast tumor cells, AlphaScreen, ATP viability (AID 461;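 active = Her2 level under about 52% in both replicate screens, with viability over 70% of control, limit read from the data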;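 as to Her2 level: lower value means less Her2 protein in the cells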;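 as to viability: percent of carrier control wells set as 100% viability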). The note with it: 18-24 h, measured here: SKBR3 viability, ATP luminescence, at 10 µM.
For assay [2], the target named is Receptor tyrosine-protein kinase erbB-2 (Homo sapiens) (UniProt P04626). The assay is described as above. Conditions: 18-24 h, at 10 µM, stronger effect = lower value.
Receptor tyrosine-protein kinase erbB-2 (Homo sapiens), sequence (P04626 whole entry, looked up): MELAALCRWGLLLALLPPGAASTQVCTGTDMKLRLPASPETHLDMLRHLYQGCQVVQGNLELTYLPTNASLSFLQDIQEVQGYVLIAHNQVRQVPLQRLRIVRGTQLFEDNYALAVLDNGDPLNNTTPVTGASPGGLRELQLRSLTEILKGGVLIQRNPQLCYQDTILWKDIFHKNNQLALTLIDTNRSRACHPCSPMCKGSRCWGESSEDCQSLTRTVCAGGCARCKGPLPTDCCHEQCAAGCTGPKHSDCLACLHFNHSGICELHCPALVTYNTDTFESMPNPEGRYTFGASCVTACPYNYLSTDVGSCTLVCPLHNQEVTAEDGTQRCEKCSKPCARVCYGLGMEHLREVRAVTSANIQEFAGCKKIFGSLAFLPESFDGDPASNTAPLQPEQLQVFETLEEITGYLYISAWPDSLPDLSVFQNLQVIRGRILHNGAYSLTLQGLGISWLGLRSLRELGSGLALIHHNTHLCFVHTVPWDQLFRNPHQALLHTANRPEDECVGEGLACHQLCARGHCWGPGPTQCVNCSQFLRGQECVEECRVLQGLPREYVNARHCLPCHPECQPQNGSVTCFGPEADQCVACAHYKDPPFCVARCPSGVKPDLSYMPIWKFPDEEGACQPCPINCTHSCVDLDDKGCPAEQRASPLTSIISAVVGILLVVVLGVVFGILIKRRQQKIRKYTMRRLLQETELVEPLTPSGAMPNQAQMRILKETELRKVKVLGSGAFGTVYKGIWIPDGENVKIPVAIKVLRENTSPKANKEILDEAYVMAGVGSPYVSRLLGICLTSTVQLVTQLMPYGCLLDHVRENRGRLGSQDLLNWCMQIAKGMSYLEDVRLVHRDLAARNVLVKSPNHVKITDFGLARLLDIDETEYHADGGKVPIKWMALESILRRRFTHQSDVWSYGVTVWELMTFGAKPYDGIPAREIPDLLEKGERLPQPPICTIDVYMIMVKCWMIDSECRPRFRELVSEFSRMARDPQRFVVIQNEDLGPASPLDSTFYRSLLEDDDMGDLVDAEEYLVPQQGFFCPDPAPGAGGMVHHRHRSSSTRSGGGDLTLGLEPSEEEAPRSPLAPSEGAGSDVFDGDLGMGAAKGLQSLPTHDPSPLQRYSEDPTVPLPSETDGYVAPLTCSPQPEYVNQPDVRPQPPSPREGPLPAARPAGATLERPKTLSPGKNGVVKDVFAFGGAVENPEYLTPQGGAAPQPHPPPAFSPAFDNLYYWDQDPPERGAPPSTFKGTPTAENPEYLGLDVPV
Assay [3] in a line: SK-BR-3 cell growth inhibitors, pilot screen, 24 h, human (AID 572;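 active = viability at or below 10% of carrier control in both of two separate runs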;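 also: compound exposure lasted between 18 and 24 h rather than exactly 24 h; 100% = carrier-treated control wells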). The note with it: SK-BR-3 viability, CellTiter-Glo luminescence, at 10 µM, stronger effect = lower value.
Assay [4] is described as follows: HUVEC growth inhibition – cell-based, human, primary screen (AID 575;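 active = viability at or below 30% in both replicate assays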;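 also: 100% = median of untreated cell wells with 0.1% DMSO on each plate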). Conditions: HUVEC proliferation, CellTiter-Glo luminescence, 72 h; at 10 µM; stronger effect = lower value. (In general: In ATP-based viability assays light output follows the ATP content of the culture.)
Assay [5] can be described thus: growth inhibitors of H69AR lung tumor, primary screen, human, duplicate replicates (AID 580;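 active = viability at or under a set limit in both replicates, limit being median viability minus 3 SD, cut at about 48% in these data, passing the limit was not always enough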;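 also: 100% = mean luminescence of untreated wells and 0% = no signal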). The note with it: H69AR lung tumor cells viability, ATP luminescence, 72 h; at 10 µM; stronger effect = lower value.
Assay [6] can be described thus: reversal of MRP1-mediated doxorubicin resistance, pilot screen, H69AR cells, doxorubicin co-treatment (AID 601;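 active = viability loss from added drug above about 55%, and viability with drug at most 40%, in both replicates, limit read from the data, passing the limit was not always enough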). The note with it: CellTiter-Glo, 72 h, at 10 µM; for differential viability (reversal): stronger effect = higher value.
Assay [7] is described as follows: 384-well plate pilot, post-Golgi transport modulator project, inhibition of yeast transport mutant growth (AID 636; in the data active = inhibition above about 31%). Conditions: absorbance 615 nm, about 18 h, stronger effect = higher value.
Assay [8] can be described thus: growth suppression of yeast trafficking mutant, preliminary HTS, modulators of trafficking downstream of Golgi apparatus project, 1536-format plate, OD 615 nm (AID 637; in the data active = inhibition above about 30%). Conditions: yeast transport mutant growth, absorbance 615 nm, 18 h; stronger effect = higher value.
Assay [9] in a line: OD615 S. cerevisiae growth inhibition, permissive medium, pilot counter-assay, permissive growth control for S. cerevisiae lifespan shortening project (AID 705;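 active = growth inhibition above 25% in both replicates, a cutoff set 3 SD above the mean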). Conditions: OD615, 24 h, at 10 µM, stronger effect = higher value.
Assay [10] is described as follows: Restrictive medium S. cerevisiae growth inhibition, OD615, pilot screen of yeast lifespan reduction project, restrictive growth control (AID 706;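 active = growth inhibition above a set limit, 3 SD over mean compound inhibition, in both replicates, cut at about 43% in these data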;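 also: modified DeaD lifespan yeast strain shifted to restrictive glucose medium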). The note with it: OD615, 48 h, at 10 µM, stronger effect = higher value.
The nature of assay [11]: viability gain of MRP-1-high H69AR cells under doxorubicin, pilot screen, MRP-1 activator project, CellTiter-Glo, duplicate (AID 807;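 active = viability increase at or above a cutoff of the median across tested compounds plus 3 SD, cut at about 8.5% in these data, passing the limit was not always enough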;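 also: compound pretreatment 18-22 h then 72 h combined with doxorubicin; 0% = doxorubicin alone and 100% = vehicle without doxorubicin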). Conditions: H69AR viability with doxorubicin, CellTiter-Glo luminescence; at 10 µM; stronger effect = higher value.
Assay [12] can be described thus: growth suppression of beta-catenin knockout HCT116, pilot screen, human colon tumor cells (AID 823;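 active = cell viability at or below a set limit in both duplicate runs, the limit being the all-compound median minus 4 SD, cut at about 23% in these data, passing the limit was not always enough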;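 also: 0% = wells killed by 20 µM Hyamine and 100% = untreated DMSO cell wells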). The note with it: CellTiter-Glo, 60 h, at 10 µM, stronger effect = lower value.
Assay [13] is described as follows: growth suppression of PTEN-deleted HCT116, pilot screen, cell-based, HCT116 clonal line, CellTiter-Glo (AID 824;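 active = viability at or below 27.92% in each of two runs, the all-compound median minus 4 SD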;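 also: 0% = 20 µM Hyamine control and 100% = vehicle cell control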). Conditions: 60 h, at 10 µM, stronger effect = lower value.
Assay [14] is described as follows: inhibitors of the yeast RAM network, pilot screen, dse1pr::URA3 reporter, 5-FOA selection (AID 869;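 active = inhibition over a set limit, the all-compound mean plus 3 SD, in both replicate runs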;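 also: 0% = DMSO wells with no growth and 100% = 10 µM 1-NA-PP1 with full growth; RAM network block rescues cells from 5-FOA so hits raise OD615 growth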). Conditions: S. cerevisiae dse1pr::URA3 5-FOA growth, OD615, 2 d; at 10 µM; stronger effect = higher value; strain carries analog-sensitive mutant Cbk1 kinase.
The nature of assay [15]: RAM signaling pathway blockade in yeast – S. cerevisiae, Pdr1DBD-CYC8 efflux-inhibited sensitized strain, primary screen (AID 1298).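 Also: 0% = DMSO untreated cells without growth and 100% = 10 µM 1-NA-PP1 full growth; higher means more yeast growth rescued from 5-FOA killing.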 The note with it: S. cerevisiae cbk1-as DSE1-URA3 strain, 5-FOA growth OD615, 2 d; at 50 µM; stronger effect = higher value.
Where [16] appears, read: H69AR cells + 2 uM doxorubicin, measured here: viability with 2 uM doxorubicin, stronger effect = lower value.
The mark [17] stands for this setting: H69AR cells, compound alone cytotoxicity.

Records with an inconclusive call do not appear. Calls of active or inactive are those of the source.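 The calls were made as follows, unless noted: active = RAM network inhibition above 8.4% in each of two replicates, 3 SD over the compound average; inconclusive = above 8.4% inhibition in only one replicate; inactive = 8.4% inhibition or less in each replicate.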

For the molecule `CCOC(=O)c1cccc(NC2c3ccccc3C(=O)N2Cc2ccco2)c1` (stereo unspecified), the viability in [1] was 98.5%; in [3] it was 98.5% (inactive); in assay [4] it was 76.2% (inactive); in [5] it was 82.1% (inactive); in assay [6] (setting [16]), 88.4%; in assay [6] (setting [17]) it was 82.1%. Besides, the viability in assay [12] was 64.7% (inactive); in [13], 74.6% (inactive). Further, the Her2 level in assay [2] is 98% (inactive). For the same molecule, in assay [6] (H69AR cells + 2 uM doxorubicin), the differential viability (reversal) was -6.29% (inactive). Further, the inhibition in assay [7] was -3.6% (inactive); in [8], -0.83% (inactive); in assay [14], 2.4% (inactive). For the same molecule, the growth inhibition in [9] was 2.55% (inactive); in assay [10], 1.38% (inactive). In addition, the viability increase in assay [11] was -5.15% (inactive). In addition, the RAM network inhibition in [15] is 8.31% (inactive).

In the case of `CCCCCCn1c(SCC(=O)OC)nc2c1c(=O)[nH]c(=O)n2C`, the viability is 100% in [1]; 100% (inactive) in [3]; 81.1% (inactive) in [4]; 70.9% (inactive) in assay [5]; 70.6% in assay [6] (setting [16]); 70.9% in assay [6] (setting [17]). Further, the viability in assay [12] is 98.6% (inactive); in assay [13], 103% (inactive). For the same molecule, in assay [2], the Her2 level is 90% (inactive). Also, the differential viability (reversal) in assay [6] (H69AR cells + 2 uM doxorubicin) is 0.365% (inactive). In addition, the inhibition in assay [7] was -4.8% (inactive); in assay [8] it was 1.33% (inactive); in assay [14], 0.08% (inactive). For the same molecule, the growth inhibition in [9] was -12.9% (inactive); in assay [10] it was 9.17% (inactive). Besides, the viability increase in [11] was -1.89% (inactive). Moreover, the RAM network inhibition in assay [15] was 2.66% (inactive).

With `CC(=O)NC(C)C(=O)OCC(=O)Nc1ccc(Br)cc1` (stereo unspecified), the viability in assay [1] was 95%; in assay [3], 95% (inactive); in assay [4], 93.9% (inactive); in assay [5] it was 94.5% (inactive); in assay [6] (setting [16]) it was 89.7%; in assay [6] (setting [17]), 94.5%. For the same molecule, the viability is 99.7% (inactive) in [12] and 100% (inactive) in [13]. The Her2 level in assay [2] is 80.5% (inactive). In assay [6] (H69AR cells + 2 uM doxorubicin), the differential viability (reversal) is 4.86% (inactive). Moreover, the inhibition in assay [7] is 0.13% (inactive); in assay [8], -4.17% (inactive); in [14], 2.33% (inactive). The figures for the growth inhibition in assay [9] and in assay [10] were -14.2% (inactive) and -18.7% (inactive), respectively. In addition, the viability increase in [11] was 0.09% (inactive). Besides, the RAM network inhibition in [15] was 1.92% (inactive).

For orientation: viability means a read-out of living cells in per cent, often relative to untreated cells. For orientation: inhibition means the change of the read-out against control, counted positive when it falls.
